Measurements from PubChem BioAssay AID2796 (The Scripps Research Institute Molecular Screening Center, 2010).
The campaign covered roughly 320,000 compounds. About 8,000 (2.5%) were called active. No stated cut-off is given here; in the data, active means activation above about 47%; inactive means the rest. The list comes from a sample in which actives are over-represented; it also holds similar structures and randomly drawn compounds.

These compounds were tested against Aryl hydrocarbon receptor (Homo sapiens) (UniProt P35869) (assay: AHR activators, primary screen, cell-based, luminescence, luciferase reporter, human (AID 2796;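 further: 0% = vehicle wells and 100% = reference agonist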)). Conditions: AHR-responsive luciferase reporter cells, at 5 µM, active compounds read high.
Chain of Aryl hydrocarbon receptor (Homo sapiens) (P35869 whole entry, looked up): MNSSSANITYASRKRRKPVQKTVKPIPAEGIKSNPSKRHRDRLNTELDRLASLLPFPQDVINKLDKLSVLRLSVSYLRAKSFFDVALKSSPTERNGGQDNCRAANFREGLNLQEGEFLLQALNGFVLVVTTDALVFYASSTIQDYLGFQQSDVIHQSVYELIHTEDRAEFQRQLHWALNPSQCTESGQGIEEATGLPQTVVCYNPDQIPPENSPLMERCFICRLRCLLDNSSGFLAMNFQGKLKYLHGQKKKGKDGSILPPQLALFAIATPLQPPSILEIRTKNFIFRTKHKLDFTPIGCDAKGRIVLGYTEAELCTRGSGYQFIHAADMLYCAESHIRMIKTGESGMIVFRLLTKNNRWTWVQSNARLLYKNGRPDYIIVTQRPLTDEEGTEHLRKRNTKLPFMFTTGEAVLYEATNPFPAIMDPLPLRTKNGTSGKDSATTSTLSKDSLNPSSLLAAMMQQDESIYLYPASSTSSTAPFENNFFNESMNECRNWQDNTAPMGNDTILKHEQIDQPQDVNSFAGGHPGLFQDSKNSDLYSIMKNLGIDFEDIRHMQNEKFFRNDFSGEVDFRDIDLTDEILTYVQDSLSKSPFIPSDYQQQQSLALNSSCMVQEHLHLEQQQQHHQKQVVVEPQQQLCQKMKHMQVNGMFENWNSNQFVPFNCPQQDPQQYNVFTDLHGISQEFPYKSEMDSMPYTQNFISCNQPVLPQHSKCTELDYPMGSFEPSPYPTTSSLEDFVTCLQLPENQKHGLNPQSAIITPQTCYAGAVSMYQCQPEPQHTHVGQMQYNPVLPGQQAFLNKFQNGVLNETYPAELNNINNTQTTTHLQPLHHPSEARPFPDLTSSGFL

Row | Compound | activation
1 | Cc1cc(O)c(Sc2ccccc2)c(=O)o1 | 0.97% (inactive)
2 | FC(F)(F)c1ccc2c3n(nc2c1)CCN=C3c1ccc(Cl)cc1 | 73.6% (active)
3 | CCOc1ccc(N(CC)S(=O)(=O)c2cccc3nsnc23)cc1 | 5.33% (inactive)
4 | CN(C)C(=O)COC(=O)c1cccc(S(=O)(=O)N2CC3(C)CC2CC(C)(C)C3)c1 (stereo unspecified) | -0.48% (inactive)
5 | Cc1nc(-c2ccc(Cl)cc2)sc1C(=O)CBr | 54.9% (active)
6 | Cc1no[n+]([O-])c1COc1ccccc1/C=C1\NC(=S)NC1=O | 25.2% (inactive)
7 | COc1ccccc1C1=CC(=O)CCC1 | 0.36% (inactive)
8 | COc1ccc(OC)c(CNC(=O)CCc2nc(-c3cccs3)no2)c1 | 61.3% (active)
9 | CCNC(=O)c1cccc(NC(=O)C2CC(=O)N(CCc3ccccc3)C2)c1 (stereo unspecified) | 2.07% (inactive)
10 | CC(=O)N1c2ccc(S(=O)(=O)N3CCCC(C(=O)Nc4ccc(C)cc4C)C3)cc2CC1C (stereo unspecified) | 0.6% (inactive)
11 | Cc1nc(SCC(=O)N2CCc3ccccc3C2)c2c(C)c(C)sc2n1 | 3.83% (inactive)
12 | Cc1ccc(S(=O)(=O)NC(C)C(=O)NCc2ccc(Cl)cc2)cc1 (stereo unspecified) | 0.98% (inactive)
13 | CCOC(=O)C1CCN(S(=O)(=O)c2ccc3c(c2)N(C)C(=O)CC(=O)N3C)CC1 | -0.75% (inactive)
14 | Cc1cc(OC(=O)c2ccc(Cl)cc2)cc(=O)n1C | -0.96% (inactive)
15 | COc1ccc(Cc2nnc(NC(=O)c3cc(OC)c(OC)c(OC)c3)s2)cc1OC | 0.25% (inactive)
16 | CCOC(=O)C1=C(C)N=C2c3ccccc3C(=O)C2C1c1ccc(Br)cc1 (stereo unspecified) | 3.41% (inactive)
17 | CCSc1ccccc1C(=O)Nc1ccc2c(c1)OCO2 | 80.8% (active)
18 | Cc1ccc(Br)c(NS(=O)(=O)c2cccc(C(=O)N3CCNC(=O)C3)c2)c1 | 1.33% (inactive)
19 | Fc1ccc(NC(=S)N2CCc3[nH]c4ccccc4c3C2)cc1 | 5.41% (inactive)
20 | Cn1c(Nc2cccc(Cl)c2)nc2ccccc21 | -1.72% (inactive)
21 | NC(=O)c1ccccc1N=Cc1ccc2ccccc2c1 | 87.6% (active)
22 | O=C(Nc1cc2c3c(c1)CC(=O)N3CCC2)c1ccccc1F | 3.64% (inactive)
23 | COc1ccc(CCNC(=O)C(=O)NCC2OCCN2S(=O)(=O)c2cccs2)cc1OC (stereo unspecified) | -2.65% (inactive)
24 | Fc1ccc(-c2nnc(CSc3nnc(-c4ccc5c(c4)OCO5)o3)o2)cc1 | 11.2% (inactive)

Row | Compound | activation
25 | CCN(CC)CC1(O)CCN(C(=O)c2ccc(Cl)c(Cl)c2)CC1 | 10.4% (inactive)
26 | CCCCCCC(=O)Nc1nc(C)c(-c2csc(Nc3cccc(OC)c3)n2)s1 | 34.4% (inactive)
27 | Cc1ccc(C(=O)NCC(=O)OCC(=O)NC2CCCCCCC2)cc1 | 0.7% (inactive)
28 | COc1ccc2nc(NC(=O)[C@@H]3CCCN3C(=O)c3cccs3)sc2c1 | 23.1% (inactive)
29 | CN(C(=O)Cn1nnc(-c2ccc(F)cc2)n1)C1CCS(=O)(=O)C1 (stereo unspecified) | -0.41% (inactive)
30 | COc1cc2[nH]c(=S)n(Cc3ccc(F)cc3)c(=O)c2cc1OC | 0.4% (inactive)
31 | O=C(CSc1nc2ccccc2[nH]1)Nc1nc(-c2ccccc2)c(-c2ccccc2)o1 | 5.78% (inactive)
32 | CC1(C)C2CCC13CS(=O)(=O)NC3C2 (stereo unspecified) | 1.31% (inactive)
33 | COC(C[C@@H]1O[C@@H]1C(=O)[C@@H](C)OCc1ccccc1)OC | -3.27% (inactive)
34 | O=C(O)c1ccccc1C(=O)Nc1nc(-c2ccccc2)cs1 | 1.84% (inactive)
35 | CSc1ccccc1NC(=O)c1cc(Cl)sc1Cl | 0.71% (inactive)
36 | COc1ccc(CCNS(=O)(=O)c2ccc(Cl)s2)cc1OC | 1.04% (inactive)
37 | CN(C)c1ccc(NC(=O)CN2C3CCCC2CC(NC(=O)c2ccccc2)C3)cc1 (stereo unspecified) | 7.23% (inactive)
38 | O=C(COC(=O)c1ccc(O)cc1O)NNC(=O)c1cccs1 | 0.36% (inactive)
39 | Cc1cc(=O)oc2c(C(=O)c3ccccc3)c(OCC(N)=O)ccc12 | 3.98% (inactive)
40 | C=CCn1c(=NC(=O)c2ccc(S(=O)(=O)N3CCCC3)cc2)sc2cc(NC(C)=O)ccc21 | 1.47% (inactive)
41 | O=[N+]([O-])c1cccc(/C([O-])=C(/C(=S)Nc2ccccc2F)[n+]2ccccc2)c1 | 49.5% (active)
42 | CC(C)(C)C(=O)OCc1nc(-c2ccc(O)c(O)c2)cs1 | 4.13% (inactive)
43 | C/C(=N/NC(=S)Nc1ccccc1)c1ccc2c(c1)OCO2 | 111% (active)
44 | O=C(Nc1cc(C(F)(F)F)ccc1Cl)C(=O)N1CCCCC1 | 4.43% (inactive)
45 | COc1ccc(CNc2nc(NCc3ccc(OC)cc3)c3ncn(C4CCCC4)c3n2)cc1 | 5.12% (inactive)
46 | CN=c1scc(-c2cc(OC)ccc2OC)n1/N=C/c1c(C)[nH]c2ccccc12 | -2.76% (inactive)
47 | CC1CCc2sc3nc(N4CCN(CCO)CC4)n4ncnc4c3c2C1 (stereo unspecified) | 61.8% (active)
48 | Cc1cnc(C(=O)OCC(=O)Nc2ccc(Cl)cc2Cl)cn1 | 2.01% (inactive)

Row | Compound | activation
49 | CCC(c1nnnn1C1CCCC1)N(Cc1cccs1)Cc1cc2cccc(C)c2[nH]c1=O (stereo unspecified) | 54.6% (active)
50 | CC(C)NC(=S)Nc1cccc2cnccc12 | 15% (inactive)
51 | Cc1ccc2nc(C)cc(N/N=C/c3ccc(F)cc3)c2c1 | 10.9% (inactive)
52 | COc1ccc(CNC(=O)CNC(=O)c2sc3ccccc3c2Cl)cc1OC | -3.5% (inactive)
53 | CC1CCN(Cc2nc(-c3ccc(Cl)cc3)no2)CC1 | -0.15% (inactive)
54 | Cc1cc(SCC(=O)NCCN2C(=O)CSC2=O)nc2ccccc12 | 55.3% (active)
55 | CCCn1c(=O)c(C(=O)Nc2cc(C)ccn2)c(O)c2ccccc21 | 7.05% (inactive)
56 | O=C(COc1ccccc1)Nc1cc2c3c(c1)CC(=O)N3CCC2 | 8.04% (inactive)
57 | O=C(CSc1nc2ccccc2[nH]1)N/N=C/C=C\c1ccccc1[N+](=O)[O-] | 26.7% (inactive)
58 | CCCCSc1nnc(-c2ccc(C)cc2)o1 | -1.09% (inactive)
59 | Cn1c(=NC(=O)C2CC2)sc2cc(F)cc(F)c21 | 69.9% (active)
60 | COc1cccc(C(=O)Nc2nnc(S(=O)(=O)N3CCCCC3)s2)c1 | 9.59% (inactive)
61 | OCc1ccc(-c2ccccc2)c(-c2ccccc2)c1 | -2.37% (inactive)
62 | COc1ccc(OC)c(S(=O)(=O)N2CCCC(C(=O)N3CCC(C(N)=O)CC3)C2)c1 (stereo unspecified) | -1.65% (inactive)
63 | Cc1ccc(S(=O)(=O)N2CCOCC2)cc1NC(=O)COC(=O)c1cnccn1 | 0.82% (inactive)
64 | O=C(Oc1c(-c2ccco2)oc2ccccc2c1=O)c1cccnc1 | 2.09% (inactive)
65 | CC(C)CC(=O)NC(=S)Nc1ccc(F)cc1F | -1.68% (inactive)
66 | CC(=O)NCCc1nc2cc(NC(=O)c3ccccc3)ccc2n1C | 5.94% (inactive)
67 | Cn1cc(CCC(=O)NC2CC2)c2ccccc21 | 27.1% (inactive)
68 | CCOCCCNC(=O)C(NC(=O)CNC(=O)c1ccccc1)c1ccc(C)cc1 (stereo unspecified) | 0.56% (inactive)
69 | Cc1ccc(NC(=O)CSCC(=O)Nc2sccc2C#N)cc1 | 25.5% (inactive)
70 | COC(=O)c1[nH]c2cccc(C)c2c1NC(=O)CN1CCCc2ccccc21 | 26.4% (inactive)
71 | O=C(Nc1ccc(C(=O)N2CCCCC2)cc1)c1cccc([N+](=O)[O-])c1 | -1.69% (inactive)
72 | Cn1cc(Cl)c(C(=O)NNC(=S)Nc2cccc(Cl)c2)n1 | 125% (active)

Row | Compound | activation
73 | C=CCn1c(=NC(=O)c2cccs2)sc2cc(NC(C)=O)ccc21 | 118% (active)
74 | O=C(c1ccc(=O)oc1)N1CCC(C(O)(c2ccccc2)c2ccccc2)CC1 | 0.25% (inactive)
75 | O=C(O)c1cccc(NC(=S)N/N=C/c2c[nH]c3ccccc23)c1 | 22% (inactive)
76 | C=CCNC(=O)COc1coc(CN2CCN(Cc3ccccc3)CC2)cc1=O | 1.03% (inactive)
77 | COc1ccc(Cl)cc1NS(=O)(=O)c1cccc(C(=O)NCC2CCCO2)c1 (stereo unspecified) | -1.04% (inactive)
78 | CCC1CCCCN1CCNC(=O)c1[nH]c(C)c(C(C)=O)c1C (stereo unspecified) | 1.61% (inactive)
79 | CCCN(C(=O)CSc1nnc(N)s1)c1c(N)n(Cc2ccccc2)c(=O)[nH]c1=O | 0.7% (inactive)
80 | COc1ccc(-c2sc3ccc(OC)cc3c2C#Cc2ccccn2)cc1 | 70.4% (active)
81 | Cc1cc2oc3ccc(NCCC4CCCN4C)cc3c(=O)c2cc1C (stereo unspecified) | 2.97% (inactive)
82 | [O-][N+]12CCCCC1CCCC2CO (stereo unspecified) | -0.51% (inactive)
83 | C[C@H](C(=O)CC(=O)OC(C)(C)C)[C@H](O)c1ccc(C(F)(F)F)cc1 | 1.94% (inactive)
84 | Brc1ccccc1C1N=C(c2ccccc2)NO1 (stereo unspecified) | 50.1% (active)
85 | CCN1CCN(C(=O)CN(C)S(=O)(=O)c2ccc3ccccc3c2)CC1 | -1.56% (inactive)
86 | O=C(CN1C(=O)NC2(CCCC2)C1=O)Nc1cc(C(F)(F)F)ccc1N1CCOCC1 | -0.32% (inactive)
87 | O=C(c1snnc1-c1ccccc1)N1CCOCC1 | 2.54% (inactive)
88 | CC(C)C(C(=O)NCc1ccco1)N(CC1CCCO1)C(=O)CNS(=O)(=O)c1ccc(F)cc1 (stereo unspecified) | -0.85% (inactive)
89 | CSc1ccc(C#N)cc1NC(=O)c1ccc(Cl)cc1 | 96.9% (active)
90 | CC(=O)c1ccc(S(=O)(=O)N2CCN(c3nc4c(C)c(C)ccc4cc3C#N)CC2)cc1 | -2.8% (inactive)
91 | Cc1nn(Cc2ccccc2Cl)c(C)c1NC(=O)Cn1nc([N+](=O)[O-])c(Cl)c1C | 0.37% (inactive)
92 | COC(C[C@@H]1O[C@@H]1C(=O)[C@H](C)OCc1ccccc1)OC | -0.2% (inactive)
93 | CC(=O)c1nn(-c2cccc(C(F)(F)F)c2)c(=O)[nH]c1=O | 0.72% (inactive)
94 | CCOC(=O)CCc1c(C)c(C#N)c2[nH]c3ccccc3n2c1=O | 4.77% (inactive)
95 | COc1ccc(C(=O)O)cc1S(=O)(=O)NC1CCN(Cc2ccccc2)CC1 | -0.69% (inactive)
96 | COc1ccc(Nc2cc(Sc3ccc(OC)cc3)ncn2)cc1 | 54% (active)
